Activity calls are given as the source filed them. A call without a number means that no potency is given here. Calls follow the shape of the dose curve; as a rule, active = well fitted activation curve with a large enough effect in the repeat runs; inconclusive = weak or mixed curves; inactive = flat fitted curve, though single readings scatter.
target: KiSS-1 receptor (Homo sapiens) (UniProt Q969F8); assay: Human kisspeptin (KISS1R) small molecule agonists, calcium flux assay in KISS1R-HEK293 cells (AID 1920064); conditions: KISS1R-HEK293, calcium flux fluorescence, agonist; series mostly up to 76.8 µM; activation: at the top concentration
Source text: National Center for Advancing Translational Sciences [NCATS]
Division of Preclinical Innovation [DPI]
U.S. Environmental Protection Agency [EPA]
National Institutes of Environmental Health Sciences [NIEHS]
National Toxicology Program [NTP]
U.S. Food and Drug Administration [FDA]
Kisspeptin and its receptor KISS1R play key roles in mammalian reproduction due to their involvement in the onset of puberty and control of the hypothalamic-pituitary-gonadal axis such as regulates GnRH release from the hypothalamus. The kisspeptin/KISS1R system also plays a direct role in peripheral organs (including the ovary, testis, uterus, and placenta) and is implicated in reproductive diseases such as miscarriage and polycystic ovary syndrome (PCOS). Abnormal KISS1R activity is associated with abnormal puberty, infertility, endometriosis, and hormone-dependent tumors. The KISS1 receptor (KISS1R, also called GPR54), a G-protein-coupled receptor (GPCR), acts (through phospholipase C) to increase intracellular inositol trisphosphate and then release intracellular calcium stores. Cell-based KISS1R-HEK293 assay is using HEK293 cells that have been genetically engineered to express the human KISS1R, which activity can be measured by calcium signaling. A compound/drug can activate (agonist) KISS1R that can be monitored by levels of intracellular calcium.
KISS1R-HEK293 cells developed by Codex Corp contain human KISS1R gene, which was stably integrated into HEK 293 cells. The compound activation can be detected by fluorescence intensity via calcium flux assay. This cell line has been used to screen the Tox21 10K compound library to identify agonists of KISS1R.
KISS1R-Hek293 cells were dispensed at 1500 cells/4uL/well in 1536-well black wall/clear bottom plates using a multidrop dispenser. After the assay plates were incubated at a 37 C/5% CO2 incubator for 18 hours, 4 microL of Calcium Dye Solution was added to each well. The plates were incubated at 37 C for 1 hour. And then 23 nL of compounds dissolved in DMSO, positive controls, or DMSO only was transferred to the assay plate by a pin tool station. The fluorescence intensity in the plates was measured using FDSS 7000EX kinetic plate reader with a filter set of Ex/Em=480/540 for 3 min at 1 sec intervals. Each test compound was measured at 15 concentrations and in triplicates.

Chain of KiSS-1 receptor (Homo sapiens) (Q969F8 whole entry, looked up): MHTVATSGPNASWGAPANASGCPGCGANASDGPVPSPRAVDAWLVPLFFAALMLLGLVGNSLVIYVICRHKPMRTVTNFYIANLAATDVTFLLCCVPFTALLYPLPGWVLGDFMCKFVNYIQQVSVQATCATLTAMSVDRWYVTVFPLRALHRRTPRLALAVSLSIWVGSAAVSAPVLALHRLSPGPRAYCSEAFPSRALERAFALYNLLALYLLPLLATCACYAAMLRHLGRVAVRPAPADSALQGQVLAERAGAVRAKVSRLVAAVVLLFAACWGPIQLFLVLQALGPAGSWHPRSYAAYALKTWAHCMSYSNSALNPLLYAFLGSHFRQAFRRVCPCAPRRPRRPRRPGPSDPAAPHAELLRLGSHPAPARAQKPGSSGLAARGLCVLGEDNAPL

Compound | Potency | activation
C(=NC1CCCCC1)=NC1CCCCC1 | inactive | 
CC(Cl)CCl (stereo not given) |  | -0.0812% (inactive)
Nc1ccc(-c2ccc(N)c(N)c2)cc1N | inactive | 
O=C(Cc1ccccc1)c1ccccc1 |  | 0.426% (inactive)
Nc1ccc(Cl)cc1N |  | -1.75% (inactive)
Cc1ccccc1CCl |  | 0.655% (inactive)
COc1cc(OC)nc(Oc2cccc(Oc3nc(OC)cc(OC)n3)c2C(=O)O)n1 |  | 1.26% (inactive)
OCc1ccco1 | inactive | 
COP(=S)(OC)Oc1ccc([N+](=O)[O-])cc1 | inactive | 
CCCCCCCCCCCC(=O)O | inactive | 
COc1ccc(C=O)cc1OC | inactive | 
CCC(Cl)[N+](=O)[O-] (stereo not given) |  | 0.657% (inactive)
CCCCCCCCCl | inactive | 
CC(C=O)Cc1ccc2c(c1)OCO2 (stereo not given) |  | -1.16% (inactive)
CCCN(CCC)N=O | inactive | 
CCOC(=O)c1cncn1C(C)c1ccccc1 (stereo not given) |  | 8.4% [at 35.3 µM] (inactive)
C=CC(=O)NC(C)(C)CC(C)=O |  | -0.815% (inactive)
Nc1nc(N)nc(NC2CC2)n1 | inactive | 
CCOC(=O)CC(SP(=O)(OC)OC)C(=O)OCC (stereo not given) | inactive | 
C=COCCCl |  | 0.0307% (inactive)

Compound | Potency | activation
C1CCC(NC2CCCCC2)CC1 | inactive | 
COCC(=O)N(c1c(C)cccc1C)N1CCOC1=O |  | -2.2% (inactive)
Cc1cccc(C#N)c1 |  | -0.339% (inactive)
CCC(C)(C#N)N=NC(C)(C#N)CC (stereo not given) |  | 1.93% (inactive)
CC(C)(C)C(=O)C(Cl)Cl |  | -1.12% (inactive)
CC1(C)CC(=O)CC(C)(C)N1[O] |  | 0.531% (inactive)
CCCCCCCCCCCC[N+](C)(C)CCOc1ccccc1 | inactive | 
Nc1ccc(-c2ccc(N)cc2)cc1 | inactive | 
C[N+](C)(C)CC(=O)[O-] | inactive | 
CC(C)C#N | inactive | 
CCN(CC)C(=S)S | inactive | 
ClC(Cl)(Cl)c1ccccc1 | inactive | 
Cc1ccc(N)cc1 | inactive | 
C/C=C/CC#N |  | -0.0916% (inactive)
CCCCCON=O |  | 3.85% (inactive)
c1ccc(P(c2ccccc2)c2ccccc2)cc1 | inactive | 
C=CC=O |  | -2.1% (inactive)
CCCCN(CC)c1c([N+](=O)[O-])cc(C(F)(F)F)cc1[N+](=O)[O-] | inactive | 
COC(=O)NC(=S)Nc1ccccc1NC(=S)NC(=O)OC | inactive | 
O=[N+]([O-])c1ccc(Cl)c(Cl)c1 | inactive | 

Source: PubChem BioAssay (Tox21)
